The list is not random: actives were taken first. Their share in the collection is about 0.84%.
PPARg SRC-1 ag: PPARgamma agonists recruiting SRC-1 coactivator, primary screen, biochemical; Peroxisome proliferator-activated receptor gamma (Homo sapiens), P37231; hit rate 0.41% among 200,000; PPARgamma-SRC-1 coactivator recruitment biochemical assay; activation, % at 8 µM; in the data active = activation above about 19%;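 also: 0% = DMSO and 100% = reference agonist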
SRC1 TRFRET art: TR-FRET detection interference compounds, primary screen, artefact control for PPARgamma SRC-1 recruitment agonists, biochemical, TR-FRET emission ratio | TR-FRET ratio at 8 µM | TR-FRET detection artefact counter-screen; hits give high values | hit rate 0.34% among 99,000; in the data active = TR-FRET ratio above about 2300
SRC3 TRFRET art: TR-FRET detection interference compounds, artefact control for PPARgamma SRC-3 recruitment agonists, biochemical, TR-FRET ratio | TR-FRET artefact counter-screen, PPARgamma/SRC-3 format; hits give high values | TR-FRET ratio at 8 µM | hit rate 0.39% among 99,000; in the data active = TR-FRET ratio above about 2000
PPARg SRC3 recr: PPARgamma agonists recruiting SRC-3 coactivator, primary screen, biochemical; activation, % at 8 µM; hit rate 0.26% among 200,000; biochemical PPARgamma/SRC-3 coactivator recruitment assay; Peroxisome proliferator-activated receptor gamma (Homo sapiens), P37231; in the data active = activation above about 23%;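 also: 0% = DMSO and 100% = reference agonist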
SRC2 TRFRET art: TR-FRET signal artefacts, primary screen, artefact control for PPARgamma SRC-2 agonist project, biochemical; TR-FRET artefact counter-screen; hits give high values; TR-FRET ratio at 8 µM; hit rate 0.4% among 200,000; AID 1049, 2008; in the data active = TR-FRET ratio above about 2000
PPARg SRC2 recr: agonists of PPARg-SRC-2 recruitment, primary screen, biochemical, HTS. hit rate 0.34% among 200,000. PPARgamma LBD-SRC-2 recruitment. activation, % at 8 µM. AID 1032, 2008. Peroxisome proliferator-activated receptor gamma (Homo sapiens), P37231;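 also: 0% = vehicle and 100% = reference agonist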
PPARg SRC2 ag: agonists of PPARgamma SRC-2 coactivator recruitment, confirmation, biochemical, HTS | shares compounds with PPARg SRC3 recr | biochemical SRC-2 recruitment by PPARgamma | activation, % at 8 µM | hit rate 52% among 790 | AID 1297, 2008;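 also: 0% = vehicle alone and 100% = reference agonist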
PPARg SRC1 conf: PPARgamma agonists recruiting SRC-1 coactivator, confirmation, biochemical; PPARgamma–SRC-1 coactivator recruitment biochemical assay; shares compounds with PPARg SRC3 recr; hit rate 43% among 790; activation, % at 8 µM; in the data active = activation above about 20%;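 also: 0% = vehicle wells and 100% = reference agonist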
PPARg SRC3 ag: PPARgamma-driven SRC-3 coactivator recruitment agonists, confirmation, biochemical; shares compounds with PPARg SRC3 recr; biochemical PPARgamma-SRC-3 coactivator recruitment, agonist mode; activation, % at 8 µM; hit rate 29% among 790; AID 1301, 2008; in the data active = activation above about 24%;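 also: 0% = vehicle wells and 100% = reference agonist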
Starred values were filed as active, the others as inactive. Rule as the data show it, unless noted: active = activation above about 22%; inactive = the rest.

Results for Cc1ccccc1NC(=S)N(CCCN1CCCCC1)Cc1ccco1 ?
PPARg SRC-1 ag: -4; SRC1 TRFRET art: 1866; SRC3 TRFRET art: 1580; PPARg SRC3 recr: 0; SRC2 TRFRET art: 1704; PPARg SRC2 recr: -4

What do the screens show for `Cc1cccc(N(CC(=O)N2CCOCC2)S(C)(=O)=O)c1C`?
PPARg SRC-1 ag: 13; PPARg SRC3 recr: 16; SRC2 TRFRET art: 1639; PPARg SRC2 recr: 13

How did N#Cc1c(-c2cccs2)nc(SCc2ccc(Cl)cc2)[nH]c1=O do in these assays?
PPARg SRC-1 ag: 32*; SRC1 TRFRET art: 3031*; SRC3 TRFRET art: 2717*; PPARg SRC3 recr: 24*; SRC2 TRFRET art: 2686*; PPARg SRC2 recr: 43*; PPARg SRC2 ag: 36*; PPARg SRC1 conf: 25*; PPARg SRC3 ag: 24*

Results for COc1cc2c(cc1OC)-c1cc(NCc3ccccn3)nc(=O)n1CC2 ?
PPARg SRC-1 ag: 6; PPARg SRC3 recr: 0; SRC2 TRFRET art: 1553; PPARg SRC2 recr: 9

What do the screens show for `Cc1ccc(Sc2ccc(NC(=O)c3ccc(S(C)(=O)=O)cc3Cl)cc2)cc1`?
PPARg SRC-1 ag: 54*; PPARg SRC3 recr: 33*; SRC2 TRFRET art: 1563; PPARg SRC2 recr: -1; PPARg SRC2 ag: 24*; PPARg SRC1 conf: 21*; PPARg SRC3 ag: 14

Results for CCS(=O)(=O)Nc1ccc(-c2nnc(SCC(=O)c3cccc(OC)c3)o2)cc1 ?
PPARg SRC-1 ag: 6; PPARg SRC3 recr: 2; SRC2 TRFRET art: 1712; PPARg SRC2 recr: 7

Results for Oc1c(Br)cc(C=Nc2ccc3nc(-c4ccccc4)[nH]c3c2)c(O)c1Br ?
PPARg SRC-1 ag: 22*; SRC1 TRFRET art: 1998; SRC3 TRFRET art: 1961; PPARg SRC3 recr: 12; SRC2 TRFRET art: 1907; PPARg SRC2 recr: 12; PPARg SRC2 ag: 15; PPARg SRC1 conf: 15; PPARg SRC3 ag: 9

Results for CCOC(=O)c1c(NC(=O)COc2ncnc3ccccc23)sc(C(C)=O)c1C ?
PPARg SRC-1 ag: 13; SRC1 TRFRET art: 2218; SRC3 TRFRET art: 1991; PPARg SRC3 recr: 11; SRC2 TRFRET art: 1682; PPARg SRC2 recr: 25*; PPARg SRC2 ag: 16; PPARg SRC1 conf: 14; PPARg SRC3 ag: 10

How did CCOC(=O)c1cccc(NC(=O)CNS(=O)(=O)c2cccs2)c1 do in these assays?
PPARg SRC-1 ag: -5; PPARg SRC3 recr: -1; SRC2 TRFRET art: 1546; PPARg SRC2 recr: 5

How did O=c1c(Cl)c(Cl)cnn1-c1ccccc1 do in these assays?
PPARg SRC-1 ag: 2; SRC1 TRFRET art: 1870; SRC3 TRFRET art: 1630; PPARg SRC3 recr: 3; SRC2 TRFRET art: 1411; PPARg SRC2 recr: 2

What do the screens show for `COC(=O)c1[nH]c2cc(OC)c(OC)cc2c1NC(=O)Oc1ccccc1`?
PPARg SRC-1 ag: 4; PPARg SRC3 recr: 28*; SRC2 TRFRET art: 1534; PPARg SRC2 recr: 10

Results for Cc1ccc(S(=O)(=O)c2nc(Nc3ccccc3)sc2Cl)cc1 ?
PPARg SRC-1 ag: 13; SRC1 TRFRET art: 1923; SRC3 TRFRET art: 1658; PPARg SRC3 recr: 6; SRC2 TRFRET art: 1595; PPARg SRC2 recr: 8

How did CCN(CC)c1ccc2c(c1)CCCN2 do in these assays?
PPARg SRC-1 ag: 13; SRC1 TRFRET art: 1931; SRC3 TRFRET art: 1712; PPARg SRC3 recr: -3; SRC2 TRFRET art: 1775; PPARg SRC2 recr: 16

How did CCN(CC)c1ccc(/C=C(/C#N)c2nc3ccc(C)cc3[nH]2)c(OC(C)C)c1 do in these assays?
PPARg SRC-1 ag: 7; PPARg SRC3 recr: 8; SRC2 TRFRET art: 1540; PPARg SRC2 recr: 1

Results for NC(=O)C1CCN(CC(=O)Nc2cc(Cl)ccc2Oc2ccccc2)CC1 ?
PPARg SRC-1 ag: 3; SRC1 TRFRET art: 1916; SRC3 TRFRET art: 1677; PPARg SRC3 recr: 3; SRC2 TRFRET art: 1572; PPARg SRC2 recr: 4

How did Cc1cccc(NC(=O)CNC(=O)COc2ccc(-c3ccc(C#N)cc3)cc2)c1C do in these assays?
PPARg SRC-1 ag: 27*; SRC1 TRFRET art: 2605*; SRC3 TRFRET art: 1717; PPARg SRC3 recr: 8; SRC2 TRFRET art: 1521; PPARg SRC2 recr: 12; PPARg SRC2 ag: 8; PPARg SRC1 conf: 8; PPARg SRC3 ag: 5

Results for Cc1cc(Cl)c(S(=O)(=O)Nc2ccc3c(c2)OCO3)cc1OCC(=O)NC1CCCCC1 ?
PPARg SRC-1 ag: 7; PPARg SRC3 recr: 1; SRC2 TRFRET art: 1684; PPARg SRC2 recr: 7

How did N#Cc1ccccc1CSc1ccc(-c2nc3ccccc3[nH]2)cn1 do in these assays?
PPARg SRC-1 ag: 22*; PPARg SRC3 recr: 26*; SRC2 TRFRET art: 1850; PPARg SRC2 recr: 33*; PPARg SRC2 ag: 35*; PPARg SRC1 conf: 23*; PPARg SRC3 ag: 22

Results for CCN(CC(=O)Nc1ccccc1OC)CC(=O)Nc1ccccc1C(F)(F)F ?
PPARg SRC-1 ag: 8; SRC1 TRFRET art: 1727; SRC3 TRFRET art: 1702; PPARg SRC3 recr: 3; SRC2 TRFRET art: 1653; PPARg SRC2 recr: -3

Results for CCOC(=O)c1sc(-c2ccc(OC)cc2)cc1NC(C)=O ?
PPARg SRC-1 ag: 18; SRC1 TRFRET art: 2390*; SRC3 TRFRET art: 2089*; PPARg SRC3 recr: 14; SRC2 TRFRET art: 1849; PPARg SRC2 recr: 22*; PPARg SRC2 ag: 43*; PPARg SRC1 conf: 30*; PPARg SRC3 ag: 32*

What do the screens show for `Cc1ccc(NC(=S)NCc2ccc3c(c2)OCO3)cc1C`?
PPARg SRC-1 ag: -1; SRC1 TRFRET art: 1815; SRC3 TRFRET art: 1566; PPARg SRC3 recr: 0; SRC2 TRFRET art: 1647; PPARg SRC2 recr: -6

What do the screens show for `O=C(C1=C[C@@H](c2ccc(C(F)(F)F)cc2)C[C@@H](OCCCCO)O1)N1CCN(Cc2ccc3c(c2)OCO3)CC1`?
PPARg SRC-1 ag: 10; SRC1 TRFRET art: 1799; SRC3 TRFRET art: 1594; PPARg SRC3 recr: 32*; SRC2 TRFRET art: 1423; PPARg SRC2 recr: 0

What do the screens show for `CC(=O)c1cc(NC(=O)c2ccc(Cl)cc2)c(=O)oc1/C=C/N(C)C`?
PPARg SRC-1 ag: 20*; PPARg SRC3 recr: 12; SRC2 TRFRET art: 1524; PPARg SRC2 recr: 6; PPARg SRC2 ag: 12; PPARg SRC1 conf: 8; PPARg SRC3 ag: 9

Results for Cc1cc(NS(=O)(=O)c2ccc(NC(=O)c3ccco3)cc2)no1 ?
PPARg SRC-1 ag: 21*; PPARg SRC3 recr: 15; SRC2 TRFRET art: 1513; PPARg SRC2 recr: 5; PPARg SRC2 ag: -1; PPARg SRC1 conf: -4; PPARg SRC3 ag: 0

Source: PubChem
